In PubChem BioAssay (NCATS):
Inconclusive results are not listed. Activity calls are given as the source filed them. Unless noted, calls come from the whole dose curve; as a rule, active = well fitted curve in the direction sought with a large enough effect; inconclusive = small, poorly fitted or top-dose-only effect, or another doubt; inactive = no such curve, though single readings can be large; an effect the other way counts as inactive or inconclusive.

How the values were obtained:
[1] = target: ATP-dependent 6-phosphofructokinase (Trypanosoma brucei brucei) (UniProt O15648); assay: qHTS Assay to Find Inhibitors of T. brucei phosphofructokinase: hit validation (AID 492961);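 note: luminescence reports ADP formed as PFK phosphorylates fructose-6-phosphate with ATP; % is set by controls: 0 for no effect and ±100 for the full control effect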
ATP-dependent 6-phosphofructokinase (Trypanosoma brucei brucei), sequence (O15648 whole entry, looked up): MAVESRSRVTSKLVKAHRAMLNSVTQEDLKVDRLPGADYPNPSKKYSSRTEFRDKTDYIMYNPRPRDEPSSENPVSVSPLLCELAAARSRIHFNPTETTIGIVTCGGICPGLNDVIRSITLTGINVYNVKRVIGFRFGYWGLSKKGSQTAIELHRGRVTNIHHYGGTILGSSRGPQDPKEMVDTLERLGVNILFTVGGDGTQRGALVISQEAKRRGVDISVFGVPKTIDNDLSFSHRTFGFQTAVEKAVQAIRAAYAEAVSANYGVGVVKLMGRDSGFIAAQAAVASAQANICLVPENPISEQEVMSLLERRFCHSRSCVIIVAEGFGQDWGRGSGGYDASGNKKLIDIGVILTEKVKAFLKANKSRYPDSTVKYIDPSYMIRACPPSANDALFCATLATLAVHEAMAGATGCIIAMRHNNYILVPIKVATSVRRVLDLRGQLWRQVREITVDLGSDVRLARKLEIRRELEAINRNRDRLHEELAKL
Outline: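 Compounds titrated; %activity normalized to 0x and 1x enzyme controls, curve-fitted. Readout: ADP-Glo luminescence after 45 min room-temperature reaction of 1.25 nM PFK, 0.1 mM ATP, 0.5 mM F6P, pH 8.0.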

[2] = target: Ubiquitin carboxyl-terminal hydrolase 1 (Homo sapiens) (UniProt O94782); assay: Inhibitors of USP1/UAF1: Pilot qHTS (AID 504865);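 note: rhodamine fluorescence freed from ubiquitin-rhodamine substrate followed over time; top concentration of the series differs between compounds; % is set by controls: 0 for no effect and ±100 for the full control effect; nearly all actives have a fitted effect of over 35% in size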
Ubiquitin carboxyl-terminal hydrolase 1 (Homo sapiens), sequence (O94782 whole entry, looked up): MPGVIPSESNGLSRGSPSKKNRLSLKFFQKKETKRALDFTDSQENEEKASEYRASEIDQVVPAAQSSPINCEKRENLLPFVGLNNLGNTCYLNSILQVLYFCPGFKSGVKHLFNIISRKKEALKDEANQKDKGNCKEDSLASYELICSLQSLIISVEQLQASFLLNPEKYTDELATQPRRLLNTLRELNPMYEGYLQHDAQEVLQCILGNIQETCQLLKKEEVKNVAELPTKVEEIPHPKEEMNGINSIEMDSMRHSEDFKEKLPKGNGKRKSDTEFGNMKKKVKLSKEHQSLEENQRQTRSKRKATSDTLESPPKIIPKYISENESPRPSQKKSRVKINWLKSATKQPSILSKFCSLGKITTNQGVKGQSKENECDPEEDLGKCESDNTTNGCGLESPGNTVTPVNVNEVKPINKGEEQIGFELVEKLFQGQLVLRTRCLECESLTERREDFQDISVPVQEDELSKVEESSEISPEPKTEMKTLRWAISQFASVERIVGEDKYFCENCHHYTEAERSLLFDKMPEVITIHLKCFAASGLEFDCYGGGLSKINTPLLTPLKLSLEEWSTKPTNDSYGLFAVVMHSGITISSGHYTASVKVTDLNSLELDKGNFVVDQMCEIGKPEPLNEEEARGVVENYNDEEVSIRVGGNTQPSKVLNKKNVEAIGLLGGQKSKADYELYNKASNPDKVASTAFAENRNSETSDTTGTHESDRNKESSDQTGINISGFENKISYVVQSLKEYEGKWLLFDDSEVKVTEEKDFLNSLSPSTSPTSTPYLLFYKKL
Outline: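 Enzyme-free wells gave the negative control, while test wells held 1nM USP1/UAF1 preincubated with compound for 15 min at room temperature. Ub-Rho at 150nM final started the reaction, and fluorescence at 480/540 nm was recorded kinetically.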

[3] = target: Luciferin 4-monooxygenase (Photinus pyralis) (UniProt P08659); assay: Biochemical firefly luciferase enzyme assay for NPC (AID 624030);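 note: purified P. pyralis luciferase at 10 nM with luciferin and ATP substrate; 0% = DMSO and -100% = full luciferase inhibition by PTC124 control; nearly all actives have a fitted effect of over 70% in size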
Luciferin 4-monooxygenase (Photinus pyralis), sequence (P08659 whole entry, looked up): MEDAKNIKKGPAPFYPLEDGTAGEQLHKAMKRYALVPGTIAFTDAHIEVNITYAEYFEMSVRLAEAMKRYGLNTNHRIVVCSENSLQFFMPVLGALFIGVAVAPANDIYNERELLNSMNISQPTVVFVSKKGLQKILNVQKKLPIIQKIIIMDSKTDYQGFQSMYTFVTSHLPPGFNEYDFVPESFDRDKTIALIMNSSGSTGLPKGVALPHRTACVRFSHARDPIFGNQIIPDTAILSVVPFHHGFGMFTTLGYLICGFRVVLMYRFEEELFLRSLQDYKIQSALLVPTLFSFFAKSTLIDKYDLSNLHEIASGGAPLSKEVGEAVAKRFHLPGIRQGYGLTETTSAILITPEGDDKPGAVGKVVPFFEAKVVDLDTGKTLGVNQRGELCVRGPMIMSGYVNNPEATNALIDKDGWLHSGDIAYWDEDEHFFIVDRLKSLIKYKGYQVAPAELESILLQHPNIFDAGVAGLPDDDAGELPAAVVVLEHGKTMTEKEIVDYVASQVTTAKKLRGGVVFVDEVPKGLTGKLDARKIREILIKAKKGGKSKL
Outline: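 Purified P. pyralis luciferase at 10 nM in 50 mM Tris Acetate (final), luminescence read within 5 minutes of enzyme addition to compounds. Activity normalised to PTC124 versus DMSO; concentration-response curves classed by r2, magnitude and activity.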

[4] = S16 Schwann cell viability assay (CellTiter-Glo assay) (AID 624031);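 note: cellular ATP luminescence as a viability measure; plate controls were DMSO-treated cells for no effect and cell-free wells for full effect; nearly all actives have a fitted effect of over 70% in size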
Outline: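 Untransfected S16 rat Schwann cells; compound 24 h, 37 °C/5% CO2; CellTiter-Glo ATP luminescence. % activity vs no-cell wells and DMSO controls (0%); concentration-effect curves classed by r2, response magnitude, activity.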

[5] = S16 Schwann cell PMP22 intronic element firefly luciferase assay (AID 624032);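 note: plate controls were DMSO for no effect and PTC124 positive control mean for full effect; nearly all actives have a fitted effect of over 30% in size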
Outline: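 Rat S16 Schwann cells stably carrying firefly luciferase driven by a PMP22 intronic element, in 10% FBS, treated 24 h at 37 C. ONE-Glo luminescence normalized to PTC124 control and DMSO (0%); curves classed by r2, magnitude and activity.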

[6] = S16 Schwann cell PMP22 intronic element beta-lactamase assay (AID 624044; calls by dose curve;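 note: 0% = DMSO and -100% = potassium clavulanate positive control; nearly all actives have a fitted effect of over 15% in size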); conditions: S16 rat Schwann cells, PMP22 element beta-lactamase FRET, 24 h; ratio activity, negative = inhibition: at 38.3 µM (top of the series)
Outline: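 Rat S16 Schwann cells with beta-Lac driven by a PMP22 intronic element, compound-treated 24 h at 37 °C. LiveBLAzer FRET B/G read: 460 nm normalized to potassium clavulanate vs DMSO; 535 nm FRET as viability; concentration-effect curves classified.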

[7] = qHTS profiling for inhibitors of Plasmodium falciparum proliferation (AID 504749);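 note: 0% = DMSO vehicle and full inhibition = artemisinin control; nearly all actives have a fitted effect of over 60% in size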; conditions: P. falciparum in erythrocytes, SYBR Green DNA, 72 h, at 28.7 µM (top of the series)
Outline: (§1)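 P. falciparum-infected erythrocytes (0.3% parasitemia, 2.5% hematocrit) incubated with compound 72 h at 37 C, 5% CO2. Parasite DNA detected by SYBR Green after lysis, overnight at room temperature; normalised to 0.29 uM artemisinin and DMSO.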

3D7 = assay: as above; conditions: P. falciparum in erythrocytes, SYBR Green DNA, 72 h; series mostly up to 28.7 µM
Outline: as §1

7G8 = assay: as above; conditions: P. falciparum in erythrocytes, SYBR Green DNA, 72 h; series mostly up to 28.7 µM
Outline: as §1

AA1029 = assay: as above; conditions: P. falciparum in erythrocytes, SYBR Green DNA, 72 h; series mostly up to 28.7 µM
Outline: as §1

AS120 = assay: as above; conditions: P. falciparum in erythrocytes, SYBR Green DNA, 72 h; series mostly up to 28.7 µM
Outline: as §1

ATS189 = assay: as above; conditions: P. falciparum in erythrocytes, SYBR Green DNA, 72 h; series mostly up to 28.7 µM
Outline: as §1

ATS95 = assay: as above; conditions: P. falciparum in erythrocytes, SYBR Green DNA, 72 h; series mostly up to 28.7 µM
Outline: as §1

C2A = assay: as above; conditions: P. falciparum in erythrocytes, SYBR Green DNA, 72 h; series mostly up to 28.7 µM
Outline: as §1

CP185 = assay: as above; conditions: P. falciparum in erythrocytes, SYBR Green DNA, 72 h; series mostly up to 28.7 µM
Outline: as §1

CP191 = assay: as above; conditions: P. falciparum in erythrocytes, SYBR Green DNA, 72 h; series mostly up to 28.7 µM
Outline: as §1

CP192 = assay: as above; conditions: P. falciparum in erythrocytes, SYBR Green DNA, 72 h; series mostly up to 28.7 µM
Outline: as §1

CP194 = assay: as above; conditions: P. falciparum in erythrocytes, SYBR Green DNA, 72 h; series mostly up to 28.7 µM
Outline: as §1

CP201 = assay: as above; conditions: P. falciparum in erythrocytes, SYBR Green DNA, 72 h; series mostly up to 28.7 µM
Outline: as §1

CP203 = assay: as above; conditions: P. falciparum in erythrocytes, SYBR Green DNA, 72 h; series mostly up to 28.7 µM
Outline: as §1

CP211 = assay: as above; conditions: P. falciparum in erythrocytes, SYBR Green DNA, 72 h; series mostly up to 28.7 µM
Outline: as §1

CP215 = assay: as above; conditions: P. falciparum in erythrocytes, SYBR Green DNA, 72 h; series mostly up to 28.7 µM
Outline: as §1

CP217 = assay: as above; conditions: P. falciparum in erythrocytes, SYBR Green DNA, 72 h; series mostly up to 28.7 µM
Outline: as §1

CP237 = assay: as above; conditions: P. falciparum in erythrocytes, SYBR Green DNA, 72 h; series mostly up to 28.7 µM
Outline: as §1

CP238 = assay: as above; conditions: P. falciparum in erythrocytes, SYBR Green DNA, 72 h; series mostly up to 28.7 µM
Outline: as §1

CP247 = assay: as above; conditions: P. falciparum in erythrocytes, SYBR Green DNA, 72 h; series mostly up to 28.7 µM
Outline: as §1

CP250 = assay: as above; conditions: P. falciparum in erythrocytes, SYBR Green DNA, 72 h; series mostly up to 28.7 µM
Outline: as §1

CP252 = assay: as above; conditions: P. falciparum in erythrocytes, SYBR Green DNA, 72 h; series mostly up to 28.7 µM
Outline: as §1

CP256 = assay: as above; conditions: P. falciparum in erythrocytes, SYBR Green DNA, 72 h; series mostly up to 28.7 µM
Outline: as §1

CP260 = assay: as above; conditions: P. falciparum in erythrocytes, SYBR Green DNA, 72 h; series mostly up to 28.7 µM
Outline: as §1

CP262 = assay: as above; conditions: P. falciparum in erythrocytes, SYBR Green DNA, 72 h; series mostly up to 28.7 µM
Outline: as §1

CP265 = assay: as above; conditions: P. falciparum in erythrocytes, SYBR Green DNA, 72 h; series mostly up to 28.7 µM
Outline: as §1

CNC(=O)C(N)CSC(C)C1=C(C)c2cc3[n-]c(cc4nc(cc5[n-]c(cc1n2)c(C)c5CCC(=O)O)C(CCC(=O)O)=C4C)c(C)c3C(C)SCC(N)C(=O)NC.[Fe+2] (stereo not drawn)
inactive: Potency [1] | Potency [2] | Potency [3] | Potency [4] | Potency [5] | Potency [6] | activity, negative = inhibition ([7]; parasite line A) 8.98% | activity, negative = inhibition ([7]; parasite line B) -1.36% | Potency (3D7) | Potency (7G8) | Potency (AA1029) | Potency (AS120) | Potency (ATS189) | Potency (ATS95) | Potency (C2A) | Potency (CP185) | Potency (CP191) | Potency (CP192) | Potency (CP194) | Potency (CP201) | Potency (CP203) | Potency (CP211) | Potency (CP215) | Potency (CP217) | Potency (CP237) | Potency (CP238) | Potency (CP247) | Potency (CP250) | Potency (CP252) | Potency (CP256) | Potency (CP260) | Potency (CP262) | Potency (CP265)
